Our source for the log2 fold change values is the supplement of paper PMC10849652.

What all share (experiment): log2 fold change, soluble protein after heating vs DMSO (PISA); higher = thermal stabilisation; K562 cells, 10 uM, 30 min; active = over 0.2 and 3.5 SD of the protein, either way, in both replicates (recomputed)
Compound in assay [1]: NC1(c2ccc(-c3nc4ccn5c(=O)[nH]nc5c4cc3-c3ccccc3)cc2)CCC1
Summed up:
(§1)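 Soluble protein was quantified by TMTpro 16plex LC-MS/MS after channel sums were equalised. It was obtained as the supernatant after 21,000xg for 90 min from pooled aliquots of K562 cells (2×10^6 cells/mL, 10 μM compound, 30 min) heated for 3 min across 48°C-58°C and extracted in PBS with 0.5% NP-40 at 4°C. Thermal stability values are relative to control samples and come from duplicates. They are given as log2 fold changes.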

Compound in a further assay: O=C(O)c1ccc2c(c1)nc(Nc1cccc(Cl)c1)c1ccncc12 [silmitasertib]
Summed up: as §1

Compound in assay [2]: O=C1NC(=O)C(c2cnc3ccccn23)=C1c1cn2c3c(cc(F)cc13)CN(C(=O)N1CCCCC1)CC2
Summed up:
as §1

Compound in assay [3]: NC(=O)Nc1cc(-c2cccc(F)c2)sc1C(=O)N[C@H]1CCCNC1
In outline:
as §1

Compound in assay [4]: NC(=O)c1cnc(N[C@@H]2CCCC[C@@H]2N)nc1Nc1cccc(-n2nccn2)c1
In outline:
as §1

Compound in assay [5]: NCC(=O)Nc1ccc(-n2nc(C(F)(F)F)cc2-c2ccc3c(ccc4ccccc43)c2)cc1
Summed up:
as §1

Compound in another assay: Nc1ccccc1NC(=O)c1ccc(CNC(=O)OCc2cccnc2)cc1 [entinostat]
In outline:
as §1

Compound in a further assay: O=C(CCCCCCC(=O)Nc1ccccc1)NO [vorinostat]
Summed up: as §1

Compound in the next assay: O=C(CCCCCCNC(=O)c1cnc(N(c2ccccc2)c2ccccc2Cl)nc1)NO [citarinostat]
In outline:
as §1

Compound in assay [6]: c1cc(OCCN2CCCCC2)cc(-c2n[nH]c3ccc(-c4nnc[nH]4)cc23)c1
Summed up: as §1

Compound in the next assay: c1cn2cc(-c3ccc4cn[nH]c4c3)nc(Nc3ccc(N4CCOCC4)cc3)c2n1 [entospletinib]
In outline:
as §1

About 7,900 targets were measured; listed, in parts, are those with a hit and a random draw of the rest. About 0.6% of all pairs of compound and target were hits. Unmarked numbers belong to inactive results.

Chain of UniProt Q68D20 (Q68D20 whole entry, looked up): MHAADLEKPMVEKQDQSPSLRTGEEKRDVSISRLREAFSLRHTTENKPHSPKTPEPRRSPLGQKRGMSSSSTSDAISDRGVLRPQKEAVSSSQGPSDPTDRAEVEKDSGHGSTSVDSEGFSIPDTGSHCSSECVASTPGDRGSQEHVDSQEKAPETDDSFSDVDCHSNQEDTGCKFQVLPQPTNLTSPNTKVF
Chain of UniProt Q96RV3 (Q96RV3 whole entry, looked up): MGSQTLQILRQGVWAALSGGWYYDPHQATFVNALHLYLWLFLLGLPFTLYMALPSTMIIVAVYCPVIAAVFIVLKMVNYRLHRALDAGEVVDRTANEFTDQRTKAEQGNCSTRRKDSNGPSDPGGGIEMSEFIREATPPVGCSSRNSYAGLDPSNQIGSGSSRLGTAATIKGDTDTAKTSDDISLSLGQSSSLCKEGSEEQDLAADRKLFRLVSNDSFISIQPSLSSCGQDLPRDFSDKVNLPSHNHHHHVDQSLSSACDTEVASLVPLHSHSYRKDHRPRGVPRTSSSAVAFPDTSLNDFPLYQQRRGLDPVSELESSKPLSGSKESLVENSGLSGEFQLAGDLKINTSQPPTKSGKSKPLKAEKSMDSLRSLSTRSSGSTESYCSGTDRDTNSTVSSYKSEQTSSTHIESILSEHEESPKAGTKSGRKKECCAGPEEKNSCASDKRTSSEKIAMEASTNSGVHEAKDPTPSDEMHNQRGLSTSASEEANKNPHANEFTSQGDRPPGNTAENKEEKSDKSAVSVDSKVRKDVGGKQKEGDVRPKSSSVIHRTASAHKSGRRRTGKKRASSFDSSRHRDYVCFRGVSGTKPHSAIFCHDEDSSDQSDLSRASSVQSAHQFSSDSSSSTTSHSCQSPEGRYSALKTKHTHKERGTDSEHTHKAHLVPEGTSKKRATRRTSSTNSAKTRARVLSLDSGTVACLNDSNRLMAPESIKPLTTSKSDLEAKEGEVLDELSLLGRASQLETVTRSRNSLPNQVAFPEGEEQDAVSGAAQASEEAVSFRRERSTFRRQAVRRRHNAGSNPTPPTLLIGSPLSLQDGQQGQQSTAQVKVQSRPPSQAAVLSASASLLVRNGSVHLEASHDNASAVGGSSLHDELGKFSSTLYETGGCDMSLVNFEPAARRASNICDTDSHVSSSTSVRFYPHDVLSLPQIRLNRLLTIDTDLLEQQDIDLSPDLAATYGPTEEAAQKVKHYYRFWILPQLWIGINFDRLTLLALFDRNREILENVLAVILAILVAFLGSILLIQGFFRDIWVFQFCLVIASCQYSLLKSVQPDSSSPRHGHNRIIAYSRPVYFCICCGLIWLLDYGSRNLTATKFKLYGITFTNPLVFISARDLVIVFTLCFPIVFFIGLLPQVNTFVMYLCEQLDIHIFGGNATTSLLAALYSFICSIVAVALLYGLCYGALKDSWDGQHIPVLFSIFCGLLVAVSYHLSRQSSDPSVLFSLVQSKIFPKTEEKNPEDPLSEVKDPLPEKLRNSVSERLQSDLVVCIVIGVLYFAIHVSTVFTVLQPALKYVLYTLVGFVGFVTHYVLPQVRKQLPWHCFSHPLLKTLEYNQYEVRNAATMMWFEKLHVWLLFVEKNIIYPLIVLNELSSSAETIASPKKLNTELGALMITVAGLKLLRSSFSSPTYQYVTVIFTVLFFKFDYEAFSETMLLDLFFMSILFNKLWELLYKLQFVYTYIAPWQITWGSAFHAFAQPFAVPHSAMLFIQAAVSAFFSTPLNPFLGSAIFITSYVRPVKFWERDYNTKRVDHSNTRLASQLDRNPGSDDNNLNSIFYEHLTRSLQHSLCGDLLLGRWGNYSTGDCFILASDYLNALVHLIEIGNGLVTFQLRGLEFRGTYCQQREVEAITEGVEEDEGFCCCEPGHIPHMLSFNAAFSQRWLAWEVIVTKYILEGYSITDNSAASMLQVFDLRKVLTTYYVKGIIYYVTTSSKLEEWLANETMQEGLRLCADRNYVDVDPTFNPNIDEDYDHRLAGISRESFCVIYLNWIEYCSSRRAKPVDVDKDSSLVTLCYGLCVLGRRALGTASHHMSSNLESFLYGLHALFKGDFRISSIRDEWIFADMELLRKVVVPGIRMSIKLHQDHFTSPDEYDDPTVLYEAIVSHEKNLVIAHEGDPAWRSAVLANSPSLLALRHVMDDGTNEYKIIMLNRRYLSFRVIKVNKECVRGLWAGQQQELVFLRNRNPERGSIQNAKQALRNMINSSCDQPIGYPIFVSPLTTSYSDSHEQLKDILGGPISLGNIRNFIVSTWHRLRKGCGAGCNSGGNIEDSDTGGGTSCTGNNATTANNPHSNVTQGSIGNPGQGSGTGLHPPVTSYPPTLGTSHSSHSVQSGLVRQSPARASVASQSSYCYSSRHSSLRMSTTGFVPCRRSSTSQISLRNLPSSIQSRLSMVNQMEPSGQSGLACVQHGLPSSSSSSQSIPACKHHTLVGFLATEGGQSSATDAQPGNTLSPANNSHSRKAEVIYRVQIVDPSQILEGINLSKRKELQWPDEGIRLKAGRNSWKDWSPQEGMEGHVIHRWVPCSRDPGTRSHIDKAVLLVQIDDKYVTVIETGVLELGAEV
Chain of UniProt Q86YH6 (Q86YH6 whole entry, looked up): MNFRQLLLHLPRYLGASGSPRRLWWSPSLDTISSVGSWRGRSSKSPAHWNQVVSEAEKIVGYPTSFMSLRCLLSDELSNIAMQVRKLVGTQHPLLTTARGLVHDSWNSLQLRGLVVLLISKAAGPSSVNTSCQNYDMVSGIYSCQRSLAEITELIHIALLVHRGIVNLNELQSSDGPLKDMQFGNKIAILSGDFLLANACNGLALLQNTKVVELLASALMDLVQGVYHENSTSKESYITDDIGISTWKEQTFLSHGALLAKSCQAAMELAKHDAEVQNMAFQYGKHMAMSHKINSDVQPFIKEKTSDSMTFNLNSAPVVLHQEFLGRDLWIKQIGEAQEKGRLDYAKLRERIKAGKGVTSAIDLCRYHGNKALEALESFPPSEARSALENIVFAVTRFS
Chain of UniProt O94913 (O94913 whole entry, looked up): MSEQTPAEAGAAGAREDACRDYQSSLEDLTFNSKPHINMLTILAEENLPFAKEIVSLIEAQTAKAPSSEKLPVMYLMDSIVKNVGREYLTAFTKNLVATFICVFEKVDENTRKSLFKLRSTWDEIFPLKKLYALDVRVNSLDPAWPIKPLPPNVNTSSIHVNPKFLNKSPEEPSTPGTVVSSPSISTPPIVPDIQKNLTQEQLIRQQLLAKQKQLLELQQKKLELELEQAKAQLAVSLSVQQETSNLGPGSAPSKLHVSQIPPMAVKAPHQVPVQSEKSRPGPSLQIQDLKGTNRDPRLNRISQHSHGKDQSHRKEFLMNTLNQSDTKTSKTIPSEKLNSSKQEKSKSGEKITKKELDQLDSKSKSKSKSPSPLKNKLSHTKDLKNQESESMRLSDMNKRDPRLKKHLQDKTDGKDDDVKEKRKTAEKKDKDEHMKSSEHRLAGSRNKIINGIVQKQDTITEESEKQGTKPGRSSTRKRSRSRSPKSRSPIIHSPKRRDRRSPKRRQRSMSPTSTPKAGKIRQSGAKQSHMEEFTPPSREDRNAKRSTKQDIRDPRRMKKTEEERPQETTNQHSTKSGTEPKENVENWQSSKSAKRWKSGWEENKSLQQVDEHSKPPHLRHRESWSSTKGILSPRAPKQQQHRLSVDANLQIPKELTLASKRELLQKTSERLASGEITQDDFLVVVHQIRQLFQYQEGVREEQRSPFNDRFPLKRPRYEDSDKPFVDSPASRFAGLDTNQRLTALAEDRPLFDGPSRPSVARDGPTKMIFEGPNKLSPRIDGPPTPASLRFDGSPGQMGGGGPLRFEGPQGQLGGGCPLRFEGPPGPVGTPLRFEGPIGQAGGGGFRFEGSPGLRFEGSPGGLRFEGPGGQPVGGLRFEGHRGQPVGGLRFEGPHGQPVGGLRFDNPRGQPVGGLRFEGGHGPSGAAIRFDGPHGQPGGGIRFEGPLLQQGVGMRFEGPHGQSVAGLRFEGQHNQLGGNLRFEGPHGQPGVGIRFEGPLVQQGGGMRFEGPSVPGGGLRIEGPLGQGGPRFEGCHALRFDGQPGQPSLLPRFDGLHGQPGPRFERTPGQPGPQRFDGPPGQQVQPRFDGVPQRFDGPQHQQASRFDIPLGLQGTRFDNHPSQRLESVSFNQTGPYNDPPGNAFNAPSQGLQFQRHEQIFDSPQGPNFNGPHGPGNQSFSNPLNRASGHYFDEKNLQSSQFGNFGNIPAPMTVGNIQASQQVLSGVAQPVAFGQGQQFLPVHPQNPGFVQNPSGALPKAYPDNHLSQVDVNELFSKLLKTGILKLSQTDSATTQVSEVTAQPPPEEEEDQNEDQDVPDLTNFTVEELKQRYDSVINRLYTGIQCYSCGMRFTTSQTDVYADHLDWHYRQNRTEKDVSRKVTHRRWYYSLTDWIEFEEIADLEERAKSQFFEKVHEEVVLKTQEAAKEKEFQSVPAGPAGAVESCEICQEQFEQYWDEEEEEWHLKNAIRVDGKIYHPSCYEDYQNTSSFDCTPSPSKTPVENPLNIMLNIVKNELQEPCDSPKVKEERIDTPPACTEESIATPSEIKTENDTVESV
Chain of UniProt Q9UHX1 (Q9UHX1 whole entry, looked up): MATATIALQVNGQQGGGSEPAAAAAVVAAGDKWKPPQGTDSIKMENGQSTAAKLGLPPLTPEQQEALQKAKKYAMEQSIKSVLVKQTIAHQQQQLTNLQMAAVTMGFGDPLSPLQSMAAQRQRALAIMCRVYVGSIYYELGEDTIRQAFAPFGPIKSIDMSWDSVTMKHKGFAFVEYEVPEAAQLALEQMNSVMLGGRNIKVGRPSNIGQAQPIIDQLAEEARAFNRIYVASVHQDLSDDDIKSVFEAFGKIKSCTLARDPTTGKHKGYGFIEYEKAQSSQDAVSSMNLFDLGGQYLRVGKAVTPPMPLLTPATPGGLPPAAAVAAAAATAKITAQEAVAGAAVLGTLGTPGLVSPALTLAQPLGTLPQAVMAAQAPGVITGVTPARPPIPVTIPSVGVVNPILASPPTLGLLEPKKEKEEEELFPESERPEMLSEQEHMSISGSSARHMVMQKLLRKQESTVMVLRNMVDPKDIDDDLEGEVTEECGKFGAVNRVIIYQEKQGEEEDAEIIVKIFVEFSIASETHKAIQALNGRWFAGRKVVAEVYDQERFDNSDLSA

Take PMS2CL (UniProt Q68D20): the log2 fold change was 0.185 in assay [1], 0.095 with silmitasertib and 0.062 in [2].

As to PRKX (UniProt P51817), the results for the log2 fold change (in assay [1]; with silmitasertib) were -0.243 and 0.153, respectively.

On to PEX5 isoform 4 (UniProt P50542), for which the log2 fold change in assay [3] was 0.019; in assay [4] it was 0.002; in assay [5] it was 0.041; in the assay with entinostat, 0; in assay [2], 0.163.

Turning to PDSS2 (UniProt Q86YH6), the log2 fold change in assay [3] was -0.108; in assay [4], -0.015; in [5], 0.011; with entinostat, -0.009; in the assay with vorinostat, 0.041; with citarinostat it was 0.018. Further, the log2 fold change in assay [2] is 0.026; in [6] it was -0.029; in the assay with entospletinib it was -0.152.

PCF11 (UniProt O94913): the log2 fold change in [4] was -0.047; in assay [1], -0.333; in [5], -0.179; with vorinostat, -0.04; with citarinostat, 0.001; with silmitasertib it was -0.113. The log2 fold change in assay [6] is 0.112; in the assay with entospletinib, -0.745 (active).

Turning to PIM1 isoform 2 (UniProt P11309), the log2 fold change in assay [1] is 0.388; with vorinostat, -0.123; in the assay with silmitasertib, 0.575.

Regarding PSMD8 (UniProt K7ERW6), the log2 fold change in [5] was -0.417.

For the target PSMA3 (UniProt H0YJ03), the log2 fold change in assay [4] is -0.059; in [5] it was -0.048; with citarinostat, 0.081; in [6], 0.143; with entospletinib it was -0.059.

For the target PHRF1 (UniProt Q9P1Y6), the log2 fold change in [1] was 0.148; with silmitasertib, 0.176.

Regarding PAN2 (UniProt Q504Q3), the log2 fold change in assay [5] was -0.198; with citarinostat, -0.127; in assay [6] it was 0.002; with entospletinib, -0.151.

As for PUF60 isoform 2 (UniProt Q9UHX1), the log2 fold change in assay [4] is 0.024; in assay [1], -0.137; in assay [5], 0.21; with silmitasertib it was 0.069.

Take PSMC1 (UniProt G3V4X1): the log2 fold change with vorinostat was 0.168.

For the target PHC3 isoform 7 (UniProt Q8NDX5), the log2 fold change in [3] was 0.158; in [1], -0.125; with entinostat it was 0.1; with citarinostat, 0.172; with silmitasertib, -0.018; in [2] it was 0.567 (active). Moreover, the log2 fold change in assay [6] was -0.014; with entospletinib, -0.215.

In the case of PTEN isoform 2 (UniProt P60484), the log2 fold change with vorinostat was 0.024; with citarinostat, 0.089; in assay [6], 0.066; with entospletinib, 0.025.

For the target PCNX1 (UniProt Q96RV3), the log2 fold change was 0.042 in assay [1]; -0.043 in assay [5]; -0.237 in the assay with citarinostat; -0.11 with silmitasertib; -0.14 in [2]; -0.269 in assay [6]. Besides, the log2 fold change with entospletinib was 0.179.
